What is called AC50 is the concentration giving half of the maximal activity seen.

A structure can be active in one record and inactive in another. Active and inactive are the calls of the source. The calls were made as follows: active = hit-call score of the fitted dose curve at least 0.9, where 1 is the maximum; inactive = score below 0.9.

Chain of Transcriptional activator Myb (Homo sapiens) (P10242 whole entry, looked up): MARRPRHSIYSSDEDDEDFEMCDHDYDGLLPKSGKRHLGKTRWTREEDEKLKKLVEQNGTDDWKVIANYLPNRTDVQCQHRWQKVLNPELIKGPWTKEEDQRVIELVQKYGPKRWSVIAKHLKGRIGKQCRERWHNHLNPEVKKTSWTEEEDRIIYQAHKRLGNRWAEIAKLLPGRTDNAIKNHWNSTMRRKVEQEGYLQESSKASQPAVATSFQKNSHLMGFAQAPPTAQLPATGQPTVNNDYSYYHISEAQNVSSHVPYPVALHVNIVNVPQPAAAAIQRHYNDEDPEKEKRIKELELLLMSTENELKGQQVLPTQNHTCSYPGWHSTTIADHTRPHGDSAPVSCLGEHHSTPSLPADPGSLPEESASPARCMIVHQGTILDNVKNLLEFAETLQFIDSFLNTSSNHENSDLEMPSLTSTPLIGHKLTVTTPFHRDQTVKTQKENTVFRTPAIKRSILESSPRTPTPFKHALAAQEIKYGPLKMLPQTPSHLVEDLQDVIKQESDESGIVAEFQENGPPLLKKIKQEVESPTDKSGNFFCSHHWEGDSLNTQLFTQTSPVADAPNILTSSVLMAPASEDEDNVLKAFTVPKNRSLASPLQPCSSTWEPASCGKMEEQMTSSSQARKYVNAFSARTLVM

The target in the test is Transcriptional activator Myb (Homo sapiens) (UniProt P10242). Kind of test: ATG_Myb_CIS: Attagene CIS-FACTORIAL HepG2 Assay for human Myeloblastosis (Myb) Proto-Oncogene Transcription Factor (AID 2282986). The following applies: HepG2 Attagene CIS-FACTORIAL Myb reporter transcription; actives raise or lower the signal. The procedure:
ATG_CIS is a cell-based, multiplexed-readout assay that uses HepG2, a human liver cell line, with measurements taken at 24 hours after chemical dosing in a 24-well plate.ATG_Myb_CIS is one of 52 assay component(s) measured or calculated from the ATG_CIS assay. It is designed to make measurements of mRNA induction, a form of inducible reporter, as detected with fluorescence intensity signals by Reverse transcription polymerase chain reaction (RT-PCR) and Capillary electrophoresis technology.Data from the assay component ATG_Myb_CIS was analyzed into 1 assay endpoint. This assay endpoint, ATG_Myb_CIS, was analyzed with bidirectional fitting relative to DMSO as the negative control and baseline of activity. Using a type of inducible reporter, measures of mRNA for gain or loss-of-signal activity can be used to understand the reporter gene at the transcription factor-level as they relate to the gene MYB. Furthermore, this assay endpoint can be referred to as a primary readout, because this assay has produced multiple assay endpoints where this one serves a reporter gene function. To generalize the intended target to other relatable targets, this assay endpoint is annotated to the dna binding intended target family, where the subfamily is MYB proteins.
Human liver HepG2 cells are transiently transfected with multiple reporter transcription units (MRTUs) in 6-well plates using FuGene 6 reagent (Roche; 3 ml FuGene/1 mg DNA). The MRTU constructs are regulated by a cis-regulating element (promoter). […] A major difference between the CIS and TRANS system is that in CIS activities of endogenous TFs are measured, whereas the TRANS assay evaluates changes in activities of exogenous, chimeric NR-Gal4 proteins. […] At the end of 24 hour incubation, total RNA was isolated using TriZol reagent (Invitrogen). The isolated RNA is then reverse-transcribed using oligo(dT) primer and Mo-MLV reverse transcriptase (Invitrogen) with DNAse I (Ambion) treatment for 30 min. The one-tenth of the produced cDNA was amplified by PCR using Taq DNA polymerase (Invitrogen) and two reporter sequence-specific primers. The PCR products were fluorescently labeled by primer extension with 6-arboxyfluorescein (6-FAM) 5'-labeled reporter sequence-specific primer (2 min at 95 C, 20 s at 68 C and 10 min at 72 C) and these products were digested with 5U of HpaI (New England Biolabs) for 2h at 37 C. The fragments were purified using Qiaquick PCR columns (Qiagen), analyzed on an ABI 3130xL genetic analyzer (Applied Biosystems) with peak positions identified by using a set of X-rhodamine (ROX)-labeled MapMarker1000 molecular weight standards (BioVentures). The raw capillary electrophoresis data was processed using Attagraph software (Attagene).
On to `FC(F)(F)C(F)(F)C(F)(F)CI`, for which the outcome was inactive.

Take `FC(F)(F)C(F)(F)C(F)(F)C(F)(F)C(F)(F)C(F)(F)C(F)(F)C(F)(F)CCS`: the compound was classed as inactive. On to `FC(F)(F)C(F)(F)C(F)(F)C(F)(F)CCI`, for which the compound was classed as inactive. Take `O=S(=O)(OCC(F)F)C(F)(F)F`: the result was inactive. Take `CCCCCCOC(=O)c1ccccc1`: the compound was classed as inactive. `c1ccc(B(c2ccccc2)c2ccccc2)cc1`: the compound was called inactive.

For `O=C(O)C(F)(F)C(F)(F)C(F)(F)C(F)(F)C(F)(F)C(F)(F)C(F)(F)C(F)(F)C(F)(F)C(F)(F)C(F)(F)C(F)(F)C(F)(F)F`, the compound was called inactive.

Turning to `CCCCCCOC(=O)c1ccccc1O`, the compound was called inactive. Regarding `FC(F)(F)C(F)(F)CNCC(F)(F)C(F)(F)F`, the result was inactive.

On to `O=S(=O)(O)c1ccc2ccccc2c1`, for which the result was inactive. As to `FC(F)(F)C(F)(F)C(F)(F)C(F)(F)C(F)(F)C(F)(F)CCS`, the compound was classed as inactive. Consider `O=C(O)C(F)(F)C(F)(F)C(F)(F)C(F)(F)C(F)(F)C(F)(F)C(F)(F)C(F)(F)Cl`, for which the call was inactive. On the same count and under the same terms, with `OC[C@@H](O)[C@@H](O)[C@H](O)[C@@H](O)CO` the entry was “inactive”; with `Cc1ccc(S(=O)(=O)OCC(F)(F)C(F)(F)C(F)(F)C(F)(F)C(F)(F)C(F)F)cc1`, “inactive”; with `CNC(=S)NC`, “inactive”. As for `Oc1ccc(Nc2ccccc2)cc1`, the outcome was inactive.

Regarding `CCCCOCCOCCOC(=O)CCCCC(=O)OCCOCCOCCCC`, the compound was classed as inactive.

Regarding `C(=C(c1ccccc1)c1ccccc1)c1ccccc1`, the call was inactive. Take `O=C(O)C(F)(F)C(F)(F)C(F)(F)F`: the outcome was inactive. Take `CC(C)OC(=O)c1ccccc1C(=O)OC(C)C`: the compound was classed as inactive.

For `CC(C)(C)C(=O)CC(=O)C(F)(F)C(F)(F)C(F)(F)F`, the compound was classed as inactive. On to `CCCCNc1ccccc1`, for which the outcome was inactive.

Turning to `FC(F)(F)C(F)(F)C(F)(F)C(F)(F)C(F)(F)C(F)(F)C(F)(F)Br`, the result was inactive. `O=S(=O)(O)C(F)(F)C(F)(F)C(F)(F)C(F)(F)C(F)(F)C(F)(F)C(F)(F)F`: the concentration at half-maximal activity (AC50) was 160 µM (active) and the compound was classed as inactive.

With `O=C(O)C(F)(F)C(F)(F)C(F)(F)C(F)(F)C(F)(F)C(F)(F)C(F)(F)C(F)(F)C(F)(F)C(F)F`, the compound was called inactive.

For `CC(C)c1ccccc1N`, the compound was called inactive. As for `C#C[C@]1(O)CC[C@H]2[C@@H]3CCc4cc(OC)ccc4[C@H]3CC[C@@]21C`, the result was inactive. With `O=C(Cl)C(F)(F)C(F)(F)C(F)(F)C(F)(F)C(F)(F)C(F)(F)C(F)(F)C(F)(F)F`, the call was inactive.

`CC/C=C\CCOC(C)=O`: the compound was classed as inactive.

For the compound `CC(=O)Nc1ccc(N=Nc2cc(C)ccc2O)cc1`, the compound was classed as inactive. In the case of `O=C(O)C(F)(F)C(F)(F)C(F)F`, the result was inactive. For `CC(CCl)OP(=O)(OC(C)CCl)OC(C)CCl` (stereo not given), the compound was called inactive. In the case of `O=C(OCCOCCOCCOC(=O)c1ccccc1)c1ccccc1`, the compound was called inactive. Consider `CCCCCCCOC(=O)c1ccccc1C(=O)OCCCCCCC`, for which the call was inactive.

Turning to `Cc1ccc(S(=O)(=O)NCl)cc1`, the compound was called inactive. With `C=C(C)C(=O)OCCC(F)(F)C(F)(F)C(F)(F)C(F)(F)C(F)(C(F)(F)F)C(F)(F)F`, the result was inactive. Take `CCc1ccc(C(c2ccc(CC)cc2)C(Cl)Cl)cc1`: the compound was called inactive.

On to `CCCCCC=O`, for which the outcome was inactive. On the same count and under the same terms, with `CO[Si](OC)(c1ccccc1)c1ccccc1` the entry was “inactive”.

The values above are taken from PubChem BioAssay (EPA / NIEHS).
